Sampled rows, rich in hits. Any-hit rate of the full collection: about 3.4%.
MITF inh: human MITF inhibition, primary screen; inhibition, % at 2.6 µM; O75030; hit rate 0.91% among 650,000; AlphaScreen MITF homodimerization, bead proximity signal; in the data active = inhibition above about 50%;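 note: 0% = vehicle wells with protein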
GPR151 ag: human GPR151 activation; hit rate 1% among 650,000; Q8TDV0; PathHunter beta-arrestin GPR151 cells, luminescence; activation, % at 11.2 µM; in the data active = activation above about 4.9%;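 note: 0% = median of compound wells and 100% = cells with positive control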
Target sequence (Q8TDV0 whole entry, looked up): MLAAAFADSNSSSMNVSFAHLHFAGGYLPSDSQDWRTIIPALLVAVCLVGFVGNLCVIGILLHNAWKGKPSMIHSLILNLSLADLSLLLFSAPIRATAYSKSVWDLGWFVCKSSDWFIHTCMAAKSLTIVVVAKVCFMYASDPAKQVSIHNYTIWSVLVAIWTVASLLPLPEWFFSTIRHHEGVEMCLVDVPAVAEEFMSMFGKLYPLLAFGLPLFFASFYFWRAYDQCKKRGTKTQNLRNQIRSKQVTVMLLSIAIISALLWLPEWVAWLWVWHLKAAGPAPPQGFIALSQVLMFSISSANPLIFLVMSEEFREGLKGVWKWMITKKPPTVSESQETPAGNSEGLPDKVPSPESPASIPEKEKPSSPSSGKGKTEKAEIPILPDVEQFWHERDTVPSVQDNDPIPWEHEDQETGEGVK
TEAD-YAP inh: TEAD-YAP interaction inhibition | HEK-TIYL cells, TEAD-Gal4/YAP UAS-luciferase luminescence | hit rate 1.4% among 640,000 | inhibition, % at 9.12 µM; in the data active = inhibition above about 32%;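 note: 0% = median of test compound wells and 100% = reference inhibitor wells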
FBW7 act: activators of human E3 ligase FBW7. hit rate 0.13% among 650,000. normalized activity (activation), % at 26.1 µM. AlphaScreen FBW7–phospho-cyclin E peptide binding, activator screen. AID 1259310. Q969H0; in the data active = normalized activity above about 1.9%;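 note: purified mutant Fbw7 with reduced substrate affinity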
MITF inh conf: human MITF inhibition, confirmation; hit rate 16% among 4,700; AID 1259372; shares compounds with MITF inh; inhibition, % at 2.6 µM; AlphaScreen MITF homodimerization, biotin/His-MITF beads;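 active = inhibition above a cutoff derived from the DMSO control wells, cut at about 28% in these data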;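 note: 0% = MITF dimer wells with DMSO only; inhibitors lower the bead chemiluminescence by keeping MITF from dimerizing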
AS interf DR: AlphaScreen optical interference, dose response counter-screen | shares compounds with MITF inh | AlphaScreen optical interference counterscreen, cell-free | IC50, µM | hit rate 6% among 480 | AID 1259373; call rule not given here
AlphaScreen intf2: counter-screen: compounds optically interfering with AlphaScreen; shares compounds with MITF inh; LysRS AlphaScreen counterscreen, signal interference, triplicate; inhibition, % at 2.6 µM; hit rate 7.6% among 4,700; AID 1259376;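 active = inhibition above a cutoff derived from the DMSO control wells, cut at about 30% in these data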
Numbers without * were called inactive; / = no result given.

SMILES	MITF inh	GPR151 ag	TEAD-YAP inh	FBW7 act	MITF inh conf	AlphaScreen intf2	others
NC(=O)C1CCN(CC(=O)NCCc2ccccc2)CC1	57*	5	3	0	-4	-4
Cc1cc(C)cc(NC(=O)C2CC23CCN(C(=O)Cn2ccnc2)CC3)c1 (centres undefined)	11	2	-3	0	/	/
Cc1ccc(SCC(=O)Nc2ccccc2O)cc1	-7	0	-50	0	/	/
Cc1cccc(-n2nc([N+](=O)[O-])c(=Nc3cccc(Cl)c3)n2O)c1	56*	0	16	0	0	0
CC(=O)Nc1ccc(S(=O)(=O)Nc2c(C)nn(C)c2C)cc1	15	-1	7	1	/	/
O=[N+]([O-])c1ccc(CN2CCN(C3CCCC3)CC2)cc1	61*	-1	-3	0	1	-4
c1ccc(C2CCC(N3CCN(Cc4ccccn4)CC3)CC2)cc1 (centres undefined)	68*	-2	-1	0	9	12
COCCNC(=O)COC(=O)c1cc(-c2ccco2)nc2ccccc12	72*	1	2	0	69*	-9	AS interf DR=>6.6
Cc1cccc(-c2nc(CS(=O)CC(=O)NC(C)C)c(C)o2)c1 (centres undefined)	7	1	7	0	/	/
O=C(c1cc(Cc2ccccc2)no1)N1CCCC1	53*	0	-17	0	-5	-1
Cc1ccc(NS(=O)(=O)c2ccc(Cl)c([N+](=O)[O-])c2)c(Br)c1	1	-1	3	0	/	/
COc1cccc2sc(=NC(=O)c3ccc([N+](=O)[O-])o3)n(C)c12	0	5	-2	0	/	/
O=C1/C(=C/c2ccco2)CCc2ccccc21	22	-3	-54	0	/	/
CC(C(=O)Nc1ccccc1-c1ccccc1)N1CCCC1 (centres undefined)	75*	0	1	0	13	19
CC(C)(C)NCC(=O)Nc1c2c(nc3c1CCC3)CCCC2	75*	0	5	0	3	-3
CCOc1c(Br)ccc2c1sc1nc[nH]c(=O)c12	-1	0	4	0	/	/
N#CC1=C(N)C(C#N)(C#N)C(c2ccccc2F)C2CN(Cc3ccccc3)CC=C12 (centres undefined)	8	1	4	0	/	/
COc1cc(C(=O)NNc2ccc([N+](=O)[O-])cc2)cc(OC)c1OC	-22	1	6	0	/	/
O=C(CSc1ccc2nnc(-c3cccs3)n2n1)NCc1ccccc1	10	0	-2	0	/	/
COCOc1ccc2ccccc2c1C1=NOC(C(=O)Nc2cnn(C(C)(C)C)c2)C1 (centres undefined)	-15	0	11	0	/	/
O=C(O)C1=CC(=C(c2ccc(O)c(C(=O)O)c2)c2ccc(O)c(C(=O)O)c2)C=CC1=O	64*	2	-8	-1	83*	50*
COc1ccc(CN2CCN(C/C=C/c3ccccc3)CC2)cc1O	62*	-1	1	0	1	8
CCN(CC(=O)Nc1cc(F)ccc1F)CC(=O)NC(C)C	63*	-1	-5	0	8	-2
CCCC/C(C)=N/NC(=O)COc1ccc(C#N)cc1	7	0	6	0	/	/
CCC(=O)Nc1ccc(NC(=S)NC(=O)/C=C/c2ccco2)cc1	12	1	-2	0	/	/
SMILES	MITF inh	GPR151 ag	TEAD-YAP inh	FBW7 act	MITF inh conf	AlphaScreen intf2	others
COc1ccccc1N(CC(=O)N[C@H](C)c1ccccc1)S(=O)(=O)c1ccc(C)cc1	-17	-1	-2	0	/	/
CCOC(=O)c1c(NC(=O)CCc2ccccc2)sc2c1CC(C)(C)OC2	19	-2	-3	0	/	/
Cc1cccc(CN2CCC(C(=O)NC(C)C)CC2)c1	77*	-1	1	0	-9	-7
COc1ccc(C(CNCC(=O)Nc2ccccc2-c2ccccc2)N2CCOCC2)cc1 (centres undefined)	83*	-1	5	0	-15	-1
CN1CC(=O)N2CCN(C(=O)c3cc(Cl)cc(Cl)c3)C[C@@H]2C1=O	30	1	13	0	/	/
O=C(c1ccccc1[N+](=O)[O-])N(Cc1cccnc1)c1nc2ccc(F)cc2s1	-7	-1	-4	0	/	/
CCOC(=O)CNS(=O)(=O)c1cc(-c2nnc(Nc3cccc(C)c3)c3ccccc23)ccc1C	80*	0	2	0	-3	2
O=C(NCCO)c1ccccc1I	-1	0	13	0	/	/
CC(C)c1cccc(C(C)C)c1NC(=O)c1cncc(Br)c1	15	-1	13	0	/	/
COC(=O)c1ccc2c(=O)n(Cc3ccc4c(c3)OCO4)c(SCc3ccc(Cl)cc3)nc2c1	-4	0	6	0	/	/
O=C(NCc1ccccc1)C1CC(c2ccccc2F)=NO1 (centres undefined)	-4	1	-6	0	/	/
O=C(Cn1ncn2c(cc3ccsc32)c1=O)N1CCOCC1	0	0	11	0	/	/
CCOc1ccccc1/C=C1\N=C(c2cccc(OC)c2)OC1=O	1	1	4	0	/	/
CCOc1ccc2nc(N=C(NC(=O)CC)NC(=O)CC)nc(C)c2c1	110*	-1	-35	0	3	6
C=CCc1ccccc1OCCCNCCCOC	65*	3	2	0	5	13
Cc1cccc(CC(=O)Nc2c3c(nn2-c2ccc(F)cc2)CS(=O)C3)c1 (centres undefined)	88*	-1	11	0	-7	-6
O=C(c1ccncc1)N1CCN(C2CCCCCC2)CC1	82*	2	-1	0	-2	0
COc1cccc(-c2ccc(=O)n(CC(=O)NCC3CCCO3)n2)c1 (centres undefined)	51*	-1	3	0	14	11
CCN1CCN(CC(=O)N/N=C/c2cc(Br)cs2)CC1	68*	0	20	1	-1	3
OCCN1CCN(c2cc(-c3ccccc3)c3ccccc3n2)CC1	76*	-1	2	0	6	11
CC(=O)Oc1ccccc1N1C(=O)c2ccc(Oc3cccc(N)c3)cc2C1=O	54*	-1	-6	0	70*	2	AS interf DR=>6.5
Cc1ccc2nc(C3CCN(S(=O)(=O)c4ccc5c(c4)OCCO5)CC3)[nH]c2c1	66*	1	8	0	12	19
OC(CNCc1ccccn1)c1ccccc1 (centres undefined)	54*	0	-9	-1	7	43*
CCOc1cc(CN2CCN(Cc3ccccc3Cl)CC2)ccc1OC	67*	0	-7	0	8	12
O=[N+]([O-])c1cccc(CN2CCN(C3CCCC3)CC2)c1	76*	0	3	0	18	13
C=CCOC(=O)COc1ccc2c(CC)cc(=O)oc2c1	76*	-1	-1	0	8	7
CCOc1cc(C2C(C#N)=C(N)Oc3c2ccc2ccccc32)ccc1O (centres undefined)	17	0	12	0	/	/
